From PubChem BioAssay
An excerpt weighted towards active compounds, which were near 1.2% of everything screened.
RGS7-Gao reg: human RGS7-Galphao interaction regulation | P09471 | Multiplexed bead flow cytometry, RGS7-Galphao binding; actives lie on both sides | binding response (% of control), % at 10 µM | hit rate 0.35% among 220,000 | AID 1439; in the data active means binding response below about 49% or above about 150%; inconclusive means no clear call, values can overlap the other calls; inactive means in between;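 further: fluorescent Galphao held in activated GDP-AlF4 state binding bead-coupled RGS7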
Target sequence (P09471 whole entry, looked up): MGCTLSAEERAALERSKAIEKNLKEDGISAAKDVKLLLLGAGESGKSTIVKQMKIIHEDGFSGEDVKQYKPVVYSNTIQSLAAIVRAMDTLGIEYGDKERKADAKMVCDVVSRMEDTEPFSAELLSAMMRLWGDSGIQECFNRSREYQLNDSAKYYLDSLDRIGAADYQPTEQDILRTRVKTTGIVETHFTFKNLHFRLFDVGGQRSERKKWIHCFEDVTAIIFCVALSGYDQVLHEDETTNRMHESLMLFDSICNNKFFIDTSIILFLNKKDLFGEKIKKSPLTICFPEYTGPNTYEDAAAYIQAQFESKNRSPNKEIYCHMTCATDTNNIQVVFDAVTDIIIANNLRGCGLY
RGS4-Gao reg: modulates binding of RGS4 to human Galphao; Multiplexed bead flow cytometry; actives lie on both sides; binding response (% of control), % at 10 µM; hit rate 0.33% among 220,000; in the data active means binding response below about 49% or above about 150%; inactive means in between;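 further: fluorescent Galphao activated with aluminum fluoride binding bead-coupled RGS4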
RGS8-Gao reg: regulators of human RGS8-Galphao interaction | response (percent of control binding), % at 10 µM | AID 1423 | P09471 | hit rate 0.34% among 220,000 | multiplexed bead flow cytometry, RGS8-Galphao binding; actives lie on both sides; in the data active means response below about 60% or above about 140%; inactive means in between;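 further: Galphao activated as the GDP aluminium fluoride complex binding bead-coupled RGS8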
GSH bead fluor: GSH bead compound fluorescence profile | GSH beads flow cytometry, compound fluorescence 488/530 nm; active compounds read high | fluorescence (KMESF) at 10 µM | hit rate 0.25% among 190,000 | AID 1776; in the data active means fluorescence above about 89;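 further: glutathione beads carrying GST-tagged Bcl family fusion proteins plus one bare bead set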
RGS16-Gao: modulates binding between human RGS16 and Galphao | binding response (% of control), % at 10 µM | bead-based flow cytometry RGS16-Galphao binding, fluorescence; actives lie on both sides | O15492+P09471 | hit rate 0.38% among 220,000; call rule not given here;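 further: Galphao activated by GDP with aluminum fluoride before binding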
Avidin bead fluor: avidin bead compound fluorescence profile | fluorescence (KMESF) at 10 µM | Avidin beads, compound fluorescence 488/530 nm, flow cytometry; active compounds read high | hit rate 0.38% among 220,000; in the data active means fluorescence above about 47
Each line names hits and unclear results; the compound was inactive in the other large screens.

Cc1onc(-c2ccccc2Cl)c1C(=O)OCC(=O)Nc1ccc2c(c1)OCO2	GSH bead fluor 263
COc1ccc(Br)cc1CNCCSc1nnnn1C	GSH bead fluor 253
Nc1c(C(=O)C2CC2)sc2nc(-c3ccccc3)cc(C(F)(F)F)c12	GSH bead fluor 126
Cc1occc1-c1nnc(SCC(=O)N2CC(=O)Nc3ccccc32)n1CC(C)C	none (no result: Avidin bead fluor)
COc1cc(-c2c(C#N)c(=O)[nH]c3c2c(C)nn3-c2ccccc2)ccc1O	Avidin bead fluor 48
O=C(O)c1cc(S(=O)(=O)N2CCOCC2)ccc1N1CCCCC1	none
CC(=O)/C(=N/Nc1ccccc1Cl)Sc1nnc(C(O)c2ccccc2)n1-c1ccccc1 (stereo not given)	none
COCCNC(=O)CSc1nc(N)c(NC(=O)c2ccccc2F)c(=O)[nH]1	none
Cc1ccc(C(=O)c2oc3nc(C)cc(C)c3c2N)cc1	none
C=CCn1c(SCC(=O)Nc2ncc(Cc3cc(Cl)ccc3Cl)s2)nnc1-c1ccncc1	none
Cc1noc(C)c1COC(=O)CCCc1c[nH]c2ccccc12	GSH bead fluor 258
CC(C(=O)OCc1nnc(-c2ccccc2)o1)N1C(=O)c2ccccc2C1=O (stereo not given)	GSH bead fluor 263
O=[N+]([O-])c1ccc(Cl)c(/C=N/Nc2nc(N3CCOCC3)nc(N3CCOCC3)n2)c1	Avidin bead fluor 354
Cc1ccc(/C=C2\CCC3=C2OC(N)=C(C#N)C3c2ccc(C)cc2)cc1 (stereo not given)	Avidin bead fluor 66
O=C(NCCCc1ccccc1)N1CCOCC1	none
CSc1snc(SCC(N)=O)c1C#N	none
COc1ccc(-c2[nH]nc3c2C(c2ccc(OC(=O)N4CCOCC4)cc2)C(C#N)=C(N)O3)cc1 (stereo not given)	RGS7-Gao reg 45.3, RGS4-Gao reg 44.3, RGS8-Gao reg 52.2
Cc1ccc(C(=O)CSc2nnc3c4ccccc4nc(Cc4ccccc4)n23)cc1	none
Cc1cc(C)cc(NCCC#N)c1	RGS7-Gao reg inconclusive
CCOC(=O)Cc1csc(NC(=O)NC2(C(F)(F)F)Oc3ccc(Cl)cc3O2)n1 (stereo not given)	GSH bead fluor 251
COc1ccc(-c2[nH]nc3c2C(c2ccccc2OC(=O)N2CCOCC2)C(C#N)=C(N)O3)cc1 (stereo not given)	none
O=c1[nH]c(CSc2nc3ccccc3o2)nc2c1cnn2-c1ccccc1	GSH bead fluor 255
O=C(NCCC1=CCCCC1)c1ccc(Cl)cc1	none
Cc1cc(C(C)(C)C)nc2[nH]n(-c3ccccc3)c(=O)c12	none
Cc1ccccc1CS(=O)(=O)c1nnc([C@H](Cc2ccccc2)NC(=O)OC(C)(C)C)o1	Avidin bead fluor 48
COc1ccc(N2C(=O)C(CC(=O)O)S/C2=C\C(C)=O)cc1 (stereo not given)	GSH bead fluor 251
CC(C)(C)c1ccccc1NC(=O)NC1CCN(Cc2c(F)cccc2Cl)CC1	RGS7-Gao reg inconclusive (no result: GSH bead fluor)
CC(=O)Nc1ccc(NC(=O)c2cccc3c2-c2ccccc2C3=O)cc1	Avidin bead fluor 99
N=c1c(C(=O)NCc2ccc(F)cc2)cc2c(=O)n3ccccc3nc2n1CC1CCCO1 (stereo not given)	Avidin bead fluor 90
COc1ccc(NC(=S)N2CCCC2)cc1OC	none
Cc1oc(-c2ccc3ccccc3c2)nc1CN(C)C(C)c1ccncn1 (stereo not given)	none
COc1ccc(C2NC(=S)N3C(c4ccc(OC)cc4)NC(=S)N23)cc1 (stereo not given)	GSH bead fluor 266
CC1(C)OC1COc1c2ccoc2cc2oc(=O)ccc12 (stereo not given)	none
CC(C)CC1NC(=O)N(CC(=O)NC2CCCc3ccccc32)C1=O (stereo not given)	RGS7-Gao reg inconclusive
O=[N+]([O-])c1ccc(/C=N/Nc2nc(N3CCOCC3)nc(N3CCOCC3)n2)cc1	none
Cc1ccc(C)n1-n1c(C)nc2scc(-c3ccccc3)c2c1=O	Avidin bead fluor 86
O=C(COC(=O)Cc1ccc(-c2ccccc2)cc1)NCc1ccccc1	none
O=C(NCCCn1ccnc1)c1cc(S(=O)(=O)N2CCOCC2)c(Cl)cc1Cl	GSH bead fluor 249
N/C(=N\OC(=O)c1ccc(Cl)cc1)c1ccc(Cl)cc1	none
CCOC(=O)CN(C(=O)CSc1nnc2c(n1)[nH]c1c(C)cc(C)cc12)c1ccccc1	GSH bead fluor 257
Cc1cc(C)n2nc(C(=O)OCCOc3cccc(Br)c3)nc2n1	GSH bead fluor 253
CCN(CC)C(=O)c1ccc2c(c1)nnn2C	none
CCOC(=O)c1c(NC(=O)COC)sc(C)c1C	GSH bead fluor 126
Cc1ccc(Nc2c3c(nc4ncnn24)CCC3)cc1	Avidin bead fluor 82
